The supplement of paper PMC10338343
± gives the standard deviation.

test system: EfPiwi piRISC loaded with L1MC piRNA (26 nt); experiment: pre-steady-state target cleavage rate (min^-1); auxiliary factor: 500 nM Ephydatia muelleri Gtsf1; guide: L1MC piRNA 5'p-UAACUAAAUACUAUGCAAGCUGUAGG; MIWI and MILI are mouse PIWI proteins and EfPiwi is from a freshwater sponge; tags in brackets are library labels; higher = faster piRNA-guided slicing of the target
Summary of the method: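 The pre-steady-state cleavage rate came from a burst-and-steady-state fit to pooled data from three Cleave-'n-Seq trials, in which uncleaved targets were sequenced and normalised to depth and to weakly complementary targets. Each reaction held 0.1 nM transcribed, DNA-blocked target RNA library and 1 nM active affinity-purified piRISC carrying one synthetic guide, with or without 500 nM GTSF1 partner protein, in HEPES–potassium acetate buffer at 33 °C for 0–8 or 0–960 min. k3 was capped at 0.0001 min^-1.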

| Sequence | pre-steady-state target cleavage rate |
| --- | --- |
| UCCUCCUACAGGAUGCAUAGUAUUUUCAAA | 0.00259 ± 0.0025 |
| UCCUGCUACAGCUUGCUUAGUAUUUAGAAA | 0.00409 ± 0.0022 |
| UCCUGGAUGUGCUUGCAUAGUAUGUAGUUA | 0.00399 ± 0.0022 |
| UCCUGGUACAGCUUGCAUUGUAUUUAGAAA | 0.00329 ± 0.0019 |
| UCCUGGAACUGCUUGCAUAGUAUUUAGAAA | 0.00485 ± 0.0026 |
| UCCUGGAACAGCUUGGAUAGUAUUAAGUUA | 0.00405 ± 0.0034 |
| UCCUGCUACAGCUUGCAUUGUAUUUAGAUA | 0.00283 ± 0.0018 |
| UCCUGCUACAGCUUGCAUAGAAUUUUGUUA | 0.00457 ± 0.0019 |
| UCCUGGUACAGCUUGCAUAGAAUUUAGUUA | 0.00314 ± 0.0023 |
| UCCUGGAACACCUAGCAUAGUAUUUAGUUA | 0.00601 ± 0.0036 |
| UCCUCCUACAGCUUGCAAUAGUAUUUAGUUA | 0.0427 ± 0.014 |
| UCCUCCAUCAGCUUGCAUAGUAUUUUCAAA | 0.00384 ± 0.0024 |
| UCCUGCUACAGCUUGCAUAGUAUUUUGAAA | 0.0045 ± 0.0018 |
| UCCUGCUACAGCUUGCAUAGAAUAUAGUUA | 0.00332 ± 0.0022 |
| UCCUGGAACAGCUUGCAUAGUAAAUAGAAA | 0.00337 ± 0.0028 |
| UCCUGGAACAGCUUGCAUAGAAUUUAGUAA | 0.00292 ± 0.002 |
| UCCUCCUACAGCUUGCAUAGUAUUUAGAAA | 0.00581 ± 0.0024 |
| UCCUCCUACAGCUUGCUUAGUAUUUAGAAA | 0.00569 ± 0.0027 |
| UCCUGGAACAGCAUCCAUAGUAUUUAGUUA | 0.0025 ± 0.0021 |
| UCCUCCUACAGCUAGCAUAGUAUUUUGUUA | 0.0077 ± 0.0035 |

| Sequence | pre-steady-state target cleavage rate |
| --- | --- |
| UCCUGCUAGAGCUUGCAUAGAAUUUAGUUA | 0.0043 ± 0.0014 |
| UCCUGCUACACCUUGCAUAGUAUUUUCAAA | 0.00244 ± 0.0022 |
| UCCUGGAUGAGCUUGCAUAGUAUUUACUAA | 0.00198 ± 0.002 |
| UCCUCCUACAGCUUGCAAAGUAUUUAGAUA | 0.00419 ± 0.0024 |
| UCCUCCUACAGCUUGCAUAGUUAAUAGUUA | 0.00703 ± 0.0035 |
| UCCUGGAUGUGCUUGCAUAUUAUUUAGUUA | 0.00647 ± 0.0022 |
| UCCUCCUACACCUUGCAUAGUAUUUACUUA | 0.00326 ± 0.0032 |
| UCCUGCUACAGCUUGCAUAGUAUAAUGUUA | 0.00304 ± 0.002 |
| UCCUGGUACAGCUUGCAUACUAUUUAGUAA | 0.00327 ± 0.0023 |
| UCCUGGAUCACGAUGCAUAGUAUUUAGUAA | 0.00397 ± 0.0033 |
| UCCUCCUACAGCAUGCAUAGAAUUUAGUUA | 0.00245 ± 0.0015 |
| UCCUGCUACAGCUUGCAUAGGAUUUAGUUA | 0.00356 ± 0.001 |
| UCCUCCUACAGGUUGCAUAGUAUUUAGAAA | 0.00461 ± 0.0014 |
| UCCUCCUACAGCUAGCAUAGUAUUUACAAA | 0.00397 ± 0.0031 |
| UCCUGCUACAGCUUGCAUAGUUUAUAGUUA | 0.00312 ± 0.0027 |
| UCCUCCUACAGCUUGCAUAGUAUUAAGAUA | 0.00411 ± 0.0022 |
| UCCUGGAACAGCUUGGAUAGUUUUUAGUUA | 0.00298 ± 0.0022 |
| UCCUGCUACAGCUUGCAUAGUAUUUAGGUA | 0.00342 ± 0.0016 |
| UCCUCCUACAGCUUGCAUAGUAUGUAGUUA | 0.00354 ± 0.0013 |
| UCCUGCUACAGCUUGGAUAGAAUUUAGUUA | 0.0053 ± 0.0018 |
